# Screen size: about 310,000 compounds; about 17,000 (5.5%) were called active. Not shown: some 11% with an inconclusive outcome. Calls follow the shape of the dose curve; as a rule, active = well fitted inhibition curve with a large enough effect; inconclusive = small, poorly fitted or top-dose-only effect, or effect the other way; inactive = no such curve, though single readings can be large or run the other way. The full list was thinned out, with actives kept by preference.
# Target: Nuclear receptor ROR-gamma (Mus musculus) (UniProt P51450)
# Sequence (P51450 whole entry, looked up): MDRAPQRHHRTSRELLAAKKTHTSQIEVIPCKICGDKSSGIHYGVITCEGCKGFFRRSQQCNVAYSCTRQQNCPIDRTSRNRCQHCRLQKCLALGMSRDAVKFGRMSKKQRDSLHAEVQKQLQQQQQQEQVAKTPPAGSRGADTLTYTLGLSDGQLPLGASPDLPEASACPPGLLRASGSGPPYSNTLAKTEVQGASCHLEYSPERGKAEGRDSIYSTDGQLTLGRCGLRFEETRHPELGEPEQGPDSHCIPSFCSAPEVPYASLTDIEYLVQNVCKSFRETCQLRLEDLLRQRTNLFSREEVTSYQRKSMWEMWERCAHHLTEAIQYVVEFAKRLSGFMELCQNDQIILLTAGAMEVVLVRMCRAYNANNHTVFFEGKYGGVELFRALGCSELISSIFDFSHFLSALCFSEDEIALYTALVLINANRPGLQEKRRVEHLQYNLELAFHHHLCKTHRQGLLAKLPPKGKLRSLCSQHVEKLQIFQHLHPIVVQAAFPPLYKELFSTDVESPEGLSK
# Assay: qHTS for inhibitors of ROR gamma transcriptional activity; also: nearly all actives have a fitted effect of over 60% in size
# Settings: Drosophila S2 Gal4-RORgamma UAS-luciferase reporter, 20 h; series mostly up to 53.6 µM; activity change, negative = inhibition: at the top concentration
# Outline: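 In this cell-based reporter format, copper sulfate (700 uM final) drives Gal4–ROR gamma fusion expression from a metallothionein promoter in Drosophila Schneider cells; compounds preincubated 1 hr, reporter read after 20 hr at ambient temperature.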
# % is scaled to controls: 0 for no effect and ±100 for the full control effect; potency is read from the fitted curve at half-maximal effect.
SMILES,"activity change, negative = inhibition",Potency
Cc1ccc(C)c(N2CCN(C(=O)CCCCn3c(=O)[nH]c4ccccc4c3=O)CC2)c1,4.13% (inactive),
CC(C)C[C@H](NC(=O)C1CCC(CNC(=O)[C@@H]2CCCN2C(=O)OC(C)(C)C)CC1)C(=O)O (stereo partly specified),-27.2% (inactive),
Cc1cccc(N(C(=O)Cn2nnc(-c3ccc(C)o3)n2)C(C(=O)NC2CCCC2)c2ccncc2)c1 (stereo unspecified),-41.8% (inactive),
COC(=O)c1ccc(CNC(=O)c2ccc3oc(C(C)C)nc3c2)cc1,-3.51% (inactive),
CN(Cc1ccccc1)C(=O)CCc1ccccc1,25.2% (inactive),
COC(=O)c1ccc(C(=O)NC2CC(C)(C)Cc3c2cnn3-c2ccc(F)cc2)nc1 (stereo unspecified),27.3% (inactive),
Cc1ccc(S(=O)(=O)NC(=O)c2cccc(C)c2)cc1,0.442% (inactive),
COc1cccc(NC(=S)N(Cc2ccc(C)cc2)Cc2ccccn2)c1,-103% (inactive),
COC(=O)NNC1=CC(=O)CC(C)(C)C1,-9.78% (inactive),
Cc1ccc(C(=O)CCC(=O)N(C)CC(=O)Nc2c(Cl)cccc2Cl)cc1,9.26% (inactive),
Cc1cc(C(=O)N/N=C/c2ccccc2[N+](=O)[O-])c(C)o1,14.4% (inactive),
COC(=O)C1=C(C)N(C)C(=S)NC1c1cc(OC)ccc1OC (stereo unspecified),,15.8 µM (active)
Cc1cc(C)c(C#N)c(SCC(=O)Nc2ccccc2)n1,-8.89% (inactive),
CSc1cccc(NC(=O)CSc2ccccc2)c1,25.1% (inactive),
Cc1ccc(CNS(=O)(=O)c2ccc3c(c2)N(C)CCO3)cc1,43.1% (inactive),
COc1ccccc1CNC(=O)c1ccc(SC)cc1OC,42% (inactive),
O=C1NC(c2ccccc2)Oc2ccccc21 (stereo unspecified),4.56% (inactive),
CC(=O)N1CCOc2ccc(S(=O)(=O)N3CCN(c4cccc(C(F)(F)F)c4)CC3)cc21,30.8% (inactive),
Cc1ccc(-c2csc(NC(=O)c3cnccn3)n2)cc1C,,2.24 µM (active)
Cc1ccccc1C(=O)OC1OC(=O)C(Cl)=C1Nc1ccccc1 (stereo unspecified),,11.2 µM (active)
COC(=O)c1ccc(NC(=O)CSc2nc(N)c(NC(=O)c3ccc(Br)o3)c(=O)[nH]2)cc1,5.56% (inactive),
O=S(=O)(NCc1ccc(Cl)cc1Cl)c1cccs1,-12.9% (inactive),

SMILES,"activity change, negative = inhibition",Potency
Cc1cnc(NC(=O)c2ccccn2)s1,,0.794 µM (active)
CCCn1c(C2CCCN2c2nc(-c3ccc(OC)cc3)cs2)nc2ccccc21 (stereo unspecified),,2 µM (active)
Cc1ccc2nc(-c3ccncc3)cc(C(=O)Nc3ccncc3)c2c1,-21.9% (inactive),
Cc1ccccc1N1CCN(C2CCCN(C(=O)c3cn4c(C)cccc4n3)C2)CC1 (stereo unspecified),-3.69% (inactive),
Cc1ccc(C)c(NC(=S)NCC(c2cccnc2)N2CCOCC2)c1 (stereo unspecified),-15.5% (inactive),
Cc1cc(NC(=O)CCC(=O)N(CC(=O)NC2CCCC2)c2ccc(F)cc2)no1,-6.99% (inactive),
O=C(c1ccc[nH]c1=S)N1CCN(S(=O)(=O)c2ccc(Br)cc2Cl)CC1,,22.4 µM (active)
CCn1c(NC(=O)c2nn(C)cc2Br)nc2ccccc21,,2.51 µM (active)
Nc1ncc(CN2CCCC(C(=O)Nc3ccc(-c4ccco4)cc3)C2)cn1 (stereo unspecified),-10.1% (inactive),
CC1CCCN(CCCNC(=O)CN2C(=O)COc3ccc(S(=O)(=O)N4CCOCC4)cc32)C1 (stereo unspecified),-12.2% (inactive),
Cc1ccc(-c2noc(C3CCCN(C(=O)c4cccc(Cl)c4)C3)n2)o1 (stereo unspecified),-1.35% (inactive),
C=CCNC(=O)CSc1nc2scc(-c3ccco3)c2c(=O)n1CC=C,2.33% (inactive),
CN(C(=O)c1cccc(OC2CCN(S(=O)(=O)N(C)C)CC2)c1)C1CCOC1 (stereo unspecified),10.1% (inactive),
CC(C)c1nc2cc(C(=O)NC(C)c3cnn(C)c3)ccc2o1 (stereo unspecified),7.34% (inactive),
c1ccc(-c2nnc3n2NC(c2ccc4c(c2)OCO4)S3)cc1 (stereo unspecified),,7.94 µM (active)
CCN(CC)CCn1c(=S)[nH]c2ncccc2c1=O,15.3% (inactive),
C/C(=N/NC(=O)c1ccc(Br)o1)c1ccc(C)o1,-4.16% (inactive),
Cc1ccc(/C=N/NC(=O)Cn2nc(C)c(Br)c2C)o1,-22.6% (inactive),
CCn1c(=O)cc(O)c2ccccc21,-5.33% (inactive),
Cc1c(Cl)c([N+](=O)[O-])nn1Cc1ccc(C(=O)N/N=C\c2cc(Cl)ccc2O)o1,,5.01 µM (active)
CC(C)(C)n1nnnc1C(c1ccccc1F)N1CCN(C(=O)c2ccco2)CC1 (stereo unspecified),0.521% (inactive),
COC(=O)c1cccnc1NC(=S)NC(C)C,,1.78 µM (active)

SMILES,"activity change, negative = inhibition",Potency
COc1cccc(NC(=O)C2C(c3ccccc3)C2(Cl)Cl)c1 (stereo unspecified),27.3% (inactive),
COc1cccc(OC)c1C(=O)Nc1c(C(=O)N2CCN(c3ccccn3)CC2)oc2ccccc12,26.4% (inactive),
Cn1cnc2c1c(=O)n(Cc1ccccc1C#N)c(=O)n2C,-22% (inactive),
O=C(NCCCn1ccnc1)C1CCCN(S(=O)(=O)c2cc(Cl)ccc2Cl)C1 (stereo unspecified),-23.4% (inactive),
Cc1ccc(NC(=S)NCc2ccccc2Cl)c(C)c1,,6.31 µM (active)
CCOC(=O)c1c(NC(=S)Nc2ccccc2)sc2c1CCN(C)C2,-15.4% (inactive),
Cc1cccc(C(=O)NCCCN2CCCC2=O)c1,-6.33% (inactive),
COc1ccc(C2CC(c3cccs3)=NN2C(=O)CCC(=O)O)cc1OC (stereo unspecified),-28% (inactive),
O=[N+]([O-])c1cccc2ncccc12,24.3% (inactive),
Cc1nc(-c2ccccc2)sc1C(=O)/C=C/N(C)C,1.56% (inactive),
Cc1scc(C(=O)NNC(=S)NCc2ccccc2)c1C,,2 µM (active)
CCNC(=S)N(CCN(CC)CC)Cc1cc2cc3c(cc2[nH]c1=O)OCCO3,9.92% (inactive),
Cc1ccc(OCC(=O)Nc2ccc(N3CCN(C(=O)c4ccco4)CC3)cc2)c(C)c1,24.1% (inactive),
COCCCn1c(SCC(=O)NC2CCCC2)nnc1-c1ccccc1,-12.2% (inactive),
Oc1oc(-c2ccccc2Br)nc1/C=N/c1ccccn1,,8.91 µM (active)
Cc1cccc(N(C(=O)c2sc(C)nc2C)C(C(=O)NCC2CCCO2)c2ccccc2)c1 (stereo unspecified),-0.663% (inactive),
COc1ccc(/C=C(/NC(=O)c2ccc(C)cc2)c2nc3ccccc3[nH]2)cc1OC,16.7% (inactive),
O=C(CCc1ccccc1)Nc1ccnn1C1CCN(Cc2ccc(OCCO)cc2)CC1,-4.43% (inactive),
CCN(CC)c1ccc(/C=N/Nc2nc(C)cc(=O)[nH]2)cc1,-32.5% (inactive),
c1ccc(-c2noc(-c3cccs3)n2)nc1,,1.26 µM (active)
CC(C)c1cc(C(=O)N/N=C/C(Br)=C/c2ccccc2)n[nH]1,-8.97% (inactive),
Oc1cccc(/C=N/Nc2ccc(Cl)nn2)c1O,,1.41 µM (active)

SMILES,"activity change, negative = inhibition",Potency
C[n+]1ccc(C(=O)NCc2ccccc2)cc1,-17.6% (inactive),
CC(C)(C)NC(=O)C(c1ccc(Cl)cc1)N(CCO)C(=O)c1snc(C(N)=O)c1N (stereo unspecified),-12.6% (inactive),
COc1ccc2oc(C(=O)NCC(Cc3ccccc3)N(C)C)c(C)c2c1 (stereo unspecified),-17.4% (inactive),
O=C(c1c(F)cccc1Cl)N1CCN(c2ccccn2)CC1,-15.7% (inactive),
CCCCn1c(SCC(=O)NCC2CCCO2)nc2ccc(N3CCOCC3)cc2c1=O (stereo unspecified),,2.51 µM (active)
CCC(C)(C)NC(=O)CN(C(=O)CCC(=O)Nc1nccs1)c1ccc2c(c1)OCO2,-5.12% (inactive),
Cc1ccc(NC(=O)C(CC(=O)O)C2CCCO2)c(C)c1 (stereo unspecified),-16.9% (inactive),
COc1cccc(Cn2c(=O)c(C)nc3cnc(Oc4ccccc4)nc32)c1,22.4% (inactive),
COCCNC(=O)C(c1ccc(C)cc1)N(C(=O)CCC(=O)Nc1ccccn1)c1cccc(C)c1 (stereo unspecified),2.25% (inactive),
c1ccc(-c2cc(-c3ccccc3)[nH]n2)cc1,14.3% (inactive),
COc1ccccc1N1CCC(N2CCN(CC(C)(C)C)C(CCO)C2)CC1 (stereo unspecified),0.126% (inactive),
C/C(N)=C(/C#N)C(=O)COC(=O)C1=NN(c2ccccc2)C(=O)CC1,10.9% (inactive),
COc1cc(OC)c(NC(=O)C2CCCN2C(=O)OCc2ccccc2)cc1Cl (stereo unspecified),-3.37% (inactive),
COc1ccc2c(c1)N(C)/C(=C1/SC(=S)N(NC(C)=O)C1=O)S2,4.75% (inactive),
Cc1cccc(/C=N/NC(=O)CNc2cccc3ccccc23)n1,,14.1 µM (active)
Cc1ccnc(NC(=O)c2ccoc2C)c1,-20.2% (inactive),
CC(C)[C@H](NC(=O)N1CC(=O)Nc2ccccc21)C(=O)N[C@@H](Cc1c[nH]c2ccccc12)C(=O)O,8.13% (inactive),
CS(=O)(=O)N(CC(=O)N1CCCCCC1)c1cccc(Cl)c1Cl,-20.8% (inactive),
O=C(Nc1nnc(C2CC2)s1)c1cc(Cl)sc1Cl,,11.2 µM (active)
CN(C)CCn1c(=S)[nH]c2ccc(Cl)cc2c1=O,,10 µM (active)
COc1ccc(/C=C/c2noc(-c3ccccc3OC(C)=O)n2)cc1,,11.2 µM (active)
O=C(CCc1nnc2ccc(NCc3ccco3)nn12)Nc1cc(F)ccc1F,12.4% (inactive),

SMILES,"activity change, negative = inhibition",Potency
COc1ccc(N(CC(=O)NCc2ccc(F)cc2)C(=O)CCC(=O)Nc2nccs2)cc1,-29.3% (inactive),
CCC(=O)c1ccc(OC(=O)/C=C/c2cc(OC)c(OC)c(OC)c2)cc1,-30% (inactive),
CCCCn1c(-c2cccc(C)c2)nc2cc3[nH]c(=O)c(C(C)C)nc3cc21,-44.1% (inactive),
COc1ccc(CCNC(=O)C(=O)NCC2OCCN2S(=O)(=O)c2ccc(F)cc2)cc1OC (stereo unspecified),23.6% (inactive),
COc1ccc(NC(=O)CSc2ccc(-c3ccco3)nn2)c(OC)c1,13% (inactive),
COc1ccc(C(=O)NCc2nnc(SCC(=O)NC3=NCCS3)n2C)cc1,0.365% (inactive),
CN(C)c1ccnc(Nc2ccc(F)cc2)c1C#N,-2.79% (inactive),
Cc1ccc2c(c1)N(CC(=O)N1CCC(O)CC1)C(=O)CO2,-19.4% (inactive),
CCOc1ccc(CN2CCN(Cc3ccc4cc(F)ccc4n3)CC2CCO)cc1 (stereo unspecified),-21.1% (inactive),
COc1ccc(-c2cn3ccsc3n2)cc1,-43.2% (inactive),
CC1COc2ccccc2N1C(=O)c1ccc(F)cc1 (stereo unspecified),24% (inactive),
COc1ccc(C(C(=O)NC(C)(C)C)N(Cc2ccc(F)cc2)C(=O)CCC(=O)Nc2cc(C)on2)cc1 (stereo unspecified),21.9% (inactive),
COc1cccc(NC(=O)NCCN2CCCCC2)c1,-0.679% (inactive),
Cc1[nH]n(-c2ccccc2)c(=O)c1N=Nc1ccccc1C(=O)N1CCCCC1,0.698% (inactive),
COc1ccc(S(=O)(=O)NCCc2cc3ccc(C)c(C)c3[nH]c2=O)cc1,9.72% (inactive),
CN(Cc1ccccc1)C(=O)C1CCCN(c2ncnc3c2nc2n3CCCCC2)C1 (stereo unspecified),-2.47% (inactive),
Cc1ccc2nc(N(CCN(C)C)C(=O)C3=COCCO3)sc2c1,-8.72% (inactive),
CCCc1nnc(SCC(=O)Nc2ccc(C(=O)OCC)cc2)o1,-35.3% (inactive),

# — PubChem BioAssay AID2551 (National Center for Advancing Translational Sciences (NCATS), 2010)
